Laboratory results from PubChem BioAssay (NCATS).
Results filed as inconclusive are left out. Calls of active or inactive are those of the source. Unless noted, calls follow the shape of the dose curve; as a rule, active = well fitted curve in the direction sought with a large enough effect; inconclusive = small, poorly fitted or top-dose-only effect, or another doubt; inactive = no such curve, though single readings can be large; an effect the other way counts as inactive or inconclusive.

Legend:
[1] = qHTS assay for small molecule agonists of the antioxidant response element (ARE) signaling pathway measured by Nrf2-dependant transcriptional activity (AID 720636; active = well fitted curve in the direction sought with a large enough effect in the repeat runs; an effect the other way counts as inactive or inconclusive;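 also: HepG2 cells with an ARE-driven luciferase reporter; % of control where 0% means no effect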)
Outline: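 We exposed ARE-luc HepG2 cells, seeded in assay medium with 1% dialyzed FBS and allowed 6 hr to adhere, to test compounds overnight (16 hr, 37 C) before measuring luciferase with ONE-Glo.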

[2] = qHTS assay for small molecule antagonists of the retinoid-related orphan receptor gamma (ROR-gamma) signaling pathway - cell viability counter screen (AID 720652; active = well fitted curve in the direction sought with a large enough effect in the repeat runs; an effect the other way counts as inactive or inconclusive;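 also: CHO reporter cells with doxycycline-induced ROR-gamma expression; series mostly up to about 92 µM; compound exposure lasted 16 hr before ATP read; % is scaled to controls: 0 for no effect and ±100 for the full control effect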)
Outline: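 Steps: seed CHO cells bearing TET-inducible ROR and ROR response element-luciferase; rest 5 hr at 37 C; add compound, then doxycycline; incubate 16 hr; add CellTiter-Glo and read luminescence as ATP-based viability.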

[3] = qHTS assay for small molecule agonists of the antioxidant response element (ARE) signaling pathway measured by Nrf2-dependant transcriptional activity - cell viability counter screen (AID 720653; active = well fitted curve in the direction sought with a large enough effect in the repeat runs; an effect the other way counts as inactive or inconclusive; also: % is scaled to controls: 0 for no effect and ±100 for the full control effect); conditions: ARE-bla HepG2 viability, CellTiter-Glo ATP luminescence, 16 h; stronger effect = lower value
Outline: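 Cytotoxicity counter screen: intracellular ATP quantified by CellTiter-Glo luminescence in the same ARE-bla HepG2 plates, after 16 h compound exposure and a 2 h beta-lactamase substrate step.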

[4] = molecular target: Arylsulfatase A (Homo sapiens) (UniProt P15289); assay: qHTS screen for enhancers of Arylsulfatase A (ASA1): LOPAC Validation Assay (AID 720538); conditions: outcome: dose series up to 57.5 µM
Outline: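 Cell-based enhancement test: residual ASA activity in SV40-transformed I179S patient fibroblasts is measured by pNCS turnover (0.5mM final, 14h, room temperature) following 48h compound incubation; higher fluorescence indicates activation.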

[5] = qHTS for compounds that reverse cellular toxicity of Amyloid beta (A-beta) peptide in yeast: LOPAC Validation Assay (AID 720559);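 also: plate controls were DMSO for no effect and equimolar ferric chloride plus clioquinol rescue for full effect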
Outline: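 Here, A-beta-toxic yeast grow with test compounds at 30 C for 48 hr before optical density at 600 nm is recorded; data are normalized against DMSO and the FeCl3-clioquinol control.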

[6] = qHTS for Activators of Parkin Expression: LOPAC Validation Assay (NLuc Reporter) (AID 720572)
Outline: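 Compound effects on Parkin promoter activity were measured as NanoLuc luminescence after 24 h at 37 C. The neuronal reporter line also carried FLuc, which was read first. LOPAC compounds were tested at 7 concentrations, with normalization to DMSO (0%) and positive control (100%).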

[7] = qHTS for Activators of Parkin Expression: LOPAC Validation Assay (FLuc Reporter) (AID 720573)
Outline: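 Readout is FLuc luminescence from neuronal reporter cells (Parkin promoter, FLuc plus NLuc) after 24 h compound exposure in dose response. Values normalized to neutral DMSO and positive-control compounds.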

[8] = molecular target: T1, Hexokinase-4 (Homo sapiens) + Glucokinase regulatory protein (Homo sapiens) (UniProt P35557+Q14397); assay: qHTS assay for inhibitors of recombinant human GCK-GKRP interaction: Diaphorase-coupled assay (AID 743205)
Outline: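 Signal derives from resorufin generated by diaphorase, linked to GCK turnover of glucose (5 mM) and ATP (0.4 mM). Enzyme complex was added after a 20-minute compound preincubation and monitored for 30 minutes.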

[9] = molecular target: T1, Hexokinase-4 (Homo sapiens) + Glucokinase regulatory protein (Homo sapiens); assay: qHTS assay for inhibitors of recombinant human GCK-GKRP interaction: ADP-Glo assay (AID 743206);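 also: plate controls were DMSO plus enzyme for no effect and no enzyme for full effect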
Outline: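 Pin-transferred compounds meet a 15 nM GST-GCK/15 nM FLAG-GKRP/2 uM S6P mix (dispense concentrations). ATP is then added to 0.4 mM final with 5 mM glucose, and the reaction runs 60 min at room temperature. ADP is quantified luminescently.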

[10] = molecular target: T1, Hexokinase-4 (Homo sapiens) + Glucokinase regulatory protein (Homo sapiens); assay: qHTS assay for inhibitors of recombinant human GCK-GKRP interaction: HTRF assay (AID 743207);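 also: 0% = DMSO with GCK present and -100% = DMSO wells lacking GCK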
Outline: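 Titration screening format: recombinant GST-GCK and FLAG-GKRP at 5 nM, S6P at 2 uM, labelled anti-tag antibodies, 60 min at RT, dual-wavelength HTRF readout.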

Measured: max response

T1 sequence (P35557 whole entry, looked up): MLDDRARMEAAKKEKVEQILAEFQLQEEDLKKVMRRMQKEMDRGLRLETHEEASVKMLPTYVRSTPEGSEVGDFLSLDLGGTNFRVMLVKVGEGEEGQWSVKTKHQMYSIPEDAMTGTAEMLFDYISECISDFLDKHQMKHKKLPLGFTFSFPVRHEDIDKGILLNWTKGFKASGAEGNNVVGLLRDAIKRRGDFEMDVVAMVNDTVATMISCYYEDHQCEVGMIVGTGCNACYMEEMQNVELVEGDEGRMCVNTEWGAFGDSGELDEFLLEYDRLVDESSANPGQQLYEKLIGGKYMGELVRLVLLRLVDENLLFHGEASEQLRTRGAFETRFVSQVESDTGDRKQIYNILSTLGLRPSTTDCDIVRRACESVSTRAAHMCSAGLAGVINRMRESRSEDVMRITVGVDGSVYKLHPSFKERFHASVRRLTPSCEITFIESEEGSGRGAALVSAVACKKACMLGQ
T1 sequence (Q14397 whole entry, looked up): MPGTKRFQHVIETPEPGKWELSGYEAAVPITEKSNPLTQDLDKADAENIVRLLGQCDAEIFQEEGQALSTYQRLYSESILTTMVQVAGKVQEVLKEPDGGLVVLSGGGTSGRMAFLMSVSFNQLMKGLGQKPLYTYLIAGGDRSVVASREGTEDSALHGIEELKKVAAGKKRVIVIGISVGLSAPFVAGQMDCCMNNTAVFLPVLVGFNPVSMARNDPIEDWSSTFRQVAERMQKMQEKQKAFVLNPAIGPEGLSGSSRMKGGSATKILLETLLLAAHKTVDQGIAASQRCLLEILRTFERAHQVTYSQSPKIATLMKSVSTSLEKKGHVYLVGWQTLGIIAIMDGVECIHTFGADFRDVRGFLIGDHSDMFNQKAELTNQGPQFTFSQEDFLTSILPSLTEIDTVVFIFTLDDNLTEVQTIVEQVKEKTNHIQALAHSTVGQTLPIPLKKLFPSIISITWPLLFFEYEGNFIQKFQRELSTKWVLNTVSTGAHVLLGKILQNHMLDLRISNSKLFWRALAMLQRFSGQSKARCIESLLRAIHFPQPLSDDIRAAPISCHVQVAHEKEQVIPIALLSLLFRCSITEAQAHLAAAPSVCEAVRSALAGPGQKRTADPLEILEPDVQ
Sequence of Arylsulfatase A (Homo sapiens) (P15289 whole entry, looked up): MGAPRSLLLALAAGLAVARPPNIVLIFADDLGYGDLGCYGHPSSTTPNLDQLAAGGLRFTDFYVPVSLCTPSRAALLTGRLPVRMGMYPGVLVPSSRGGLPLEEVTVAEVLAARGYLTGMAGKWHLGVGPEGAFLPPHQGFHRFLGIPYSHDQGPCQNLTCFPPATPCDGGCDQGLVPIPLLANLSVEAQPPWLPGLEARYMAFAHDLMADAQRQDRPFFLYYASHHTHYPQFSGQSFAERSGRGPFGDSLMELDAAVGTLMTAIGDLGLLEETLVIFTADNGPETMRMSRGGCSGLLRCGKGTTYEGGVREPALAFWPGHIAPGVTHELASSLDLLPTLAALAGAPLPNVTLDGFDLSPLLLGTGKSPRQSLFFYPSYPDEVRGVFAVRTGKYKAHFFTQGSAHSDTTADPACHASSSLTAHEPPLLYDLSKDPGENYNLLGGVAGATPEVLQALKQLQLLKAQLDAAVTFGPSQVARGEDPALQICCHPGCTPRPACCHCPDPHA

Cc1cc(O)c2c(c1)C(=O)c1cccc(O)c1C2=O
inactive: [1] | [2] | [3] -8.79%

O=C1c2cccc(O)c2C(=O)c2c(O)cc(CO)cc21
inactive: [3] 1.52%

OC[C@@H](O)[C@@H](O)[C@H](O)[C@@H](O)CO
inactive: [1] | [3] 2.04%

CC(C=CC1=C(C)CCCC1(C)C)=CC=CC(C)=CC(=O)Nc1ccc(O)cc1
inactive: [1]

O=c1[nH]c(=O)n([C@H]2C[C@@H](O)[C@@H](CO)O2)cc1C=CBr
not listed: [1] | [2] | [3]
inactive: all other assays above

C[C@]12CC[C@@H]3c4ccc(O)cc4CC[C@H]3[C@H]1CC[C@H]2O
inactive: [1] | [3] -1.4%

CN[C@H](CC(C)C)C(=O)N[C@H]1C(=O)N[C@@H](CC(N)=O)C(=O)N[C@@H]2C(=O)N[C@H]3C(=O)N[C@H](C(=O)N[C@H](C(=O)O)c4cc(O)cc(O)c4-c4cc3ccc4O)[C@H](O)c3ccc(c(Cl)c3)Oc3cc2cc(c3O[C@@H]2O[C@H](CO)[C@@H](O)[C@H](O)[C@@H]2O[C@H]2C[C@](C)(N)[C@H](O)[C@H](C)O2)Oc2ccc(cc2Cl)[C@H]1O
not listed: [1] | [2] | [3]
inactive: all other assays above

COc1ccc2cc([S+]([O-])Cc3ncc(C)c(OC)c3C)nc2c1
inactive: [5] | [6] | [7] | [8] | [9] | [10]
